# Experimental data taken from the supplement of paper PMC9135407.
# Where “and” joins values, the source holds several entries; their conditions need not be identical. Equal values may be shown once. Where a name gives a salt, the structure may show the parent alone. In all, about 5,800 compounds went through this assay and about 620 (11%) showed activity. Many of the other results were omitted from the sample, so actives are more common in it than they were. A number with no mark means an inactive call.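 Rule for the calls: active = score above a cut-off or among the top three wells of a plate; in these data no inactive exceeds 0.85.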
# System: primary human hepatic stellate cells (donor 1)
# Experiment: scaled lipid accumulation score (0 = DMSO-like, 1 = nortriptyline-like); higher = stronger HSC inactivation (lipid re-accumulation), active = hit call of the paper
# Conditions: 48 h
# [1] = library stock concentration: 10 mM
# [2] = library stock concentration: 80 uM
# [3] = library stock concentration: 400 uM
# [4] = library stock concentration: 2 mM
# [5] = library stock concentration: 1 mM
# [6] = library stock concentration: 3.33 mM
compound,measurement,setting,value
N=C(N)S/C=C\C(=O)O [ZAPA sulphate],scaled lipid accumulation score,[1],0.011
CC(O)C(=O)O.N (centres undefined),scaled lipid accumulation score,[1],≤ 0
CC(C)S(=O)(=O)Nc1ccc(F)c(C(=O)c2c[nH]c3ncc(-c4cccnc4)cc23)c1F,scaled lipid accumulation score,[2],≤ 0
same,scaled lipid accumulation score,[3],≤ 0
same,scaled lipid accumulation score,[4],≤ 0
same,scaled lipid accumulation score,[1],0.059
CC(C)(CCCCCCCCCCC(C)(C)CC(=O)O)CC(=O)O,scaled lipid accumulation score,[5],0.013
CCCCC/C=C\C/C=C\C/C=C\C/C=C\CCCC(=O)OCC [Arachidonic Acid ethyl ester],scaled lipid accumulation score,[5],≤ 0
CC(C)=CCC/C(C)=C/CC/C(C)=C/CSc1ccccc1C(N)=O [Farnesyl Thiosalicylic Acid Amide],scaled lipid accumulation score,[5],≤ 0
CCCCCCCCCCCCCCCC(=O)OC[C@H](COP(=O)([O-])OCC[N+](C)(C)C)OC(=O)CCCCCCCC(=O)/C=C/C(=O)O,scaled lipid accumulation score,[5],0.026
"Nc1nc2c(nc(Br)n2[C@@H]2O[C@@H]3COP(=O)(O)O[C@H]3[C@H]2O)c(=O)[nH]1 [8-Bromo-cGMP, sodium salt]",scaled lipid accumulation score,[1],0.026
CCCCC/C=C\C[C@@H](O)/C=C/C=C/C=C\[C@@H](O)CCCC(=O)O [Leukotriene B4],scaled lipid accumulation score,library stock concentration: 100 uM,≤ -0.021
NC(CCCP(=O)(O)O)C(=O)O (centres undefined),scaled lipid accumulation score,[1],0.024
NC(CCCP(=O)(O)O)C(=O)O (stereo not drawn) [D(-)-2-Amino-5-phosphonopentanoic acid],scaled lipid accumulation score,[1],0.148
CCCCCCCCc1ccc(CCC(N)(CO)CO)cc1.Cl [Fingolimod (FTY720) HCl],scaled lipid accumulation score,[6],1.17 (active)
CCCCCCCCc1ccc(CCC(N)(CO)CO)cc1,scaled lipid accumulation score,[5],0.527
CCCCCCCCc1ccc(CCC(N)(CO)CO)cc1 [Fingolimod (FTY720) HCl],scaled lipid accumulation score,[1],0.376
CCCCCCCCc1ccc(-c2ccc(C(=O)O)cc2)cc1,scaled lipid accumulation score,[1],≤ 0 and 0.032
CC1(C)CCC(C)(C)c2cc(C3(c4ccc(C(=O)O)cc4)OCCO3)ccc21,scaled lipid accumulation score,[1],≤ -0.001
COCCCCCCCCCCCC(=O)O [12-Methoxydodecanoic acid],scaled lipid accumulation score,[5],≤ -0.021
COCCCC/C(=N\OCCN)c1ccc(C(F)(F)F)cc1 [Fluvoxamine],scaled lipid accumulation score,[1],0.69
COCCCC/C(=N\OCCN)c1ccc(C(F)(F)F)cc1 [Fluvoxamine maleate],scaled lipid accumulation score,,0.592
same,scaled lipid accumulation score,[6],0.347
same,scaled lipid accumulation score,[1],0.81 and 0.545
COCCCC/C(=N\OCCN)c1ccc(C(F)(F)F)cc1.O=C(O)/C=C\C(=O)O [Fluvoxamine maleate],scaled lipid accumulation score,[1],1.13 (active)
CCCCC[C@H](O)/C=C/[C@@H]1[C@@H](C/C=C\CCCC(=O)O)[C@H](O)C[C@H]1O [Prostaglandin F2.beta.],scaled lipid accumulation score,[5],≤ 0
CCCCC[C@H](O)/C=C/[C@@H]1[C@@H](C/C=C\CCCC(=O)O)[C@H](O)C[C@H]1O [Prostaglandin F2.beta. (tromethamine salt)],scaled lipid accumulation score,[5],≤ 0
"CCCCC[C@H](O)/C=C/[C@@H]1[C@@H](C/C=C\CCCC(=O)O)[C@H](O)C[C@H]1O [9b,11a-Prostaglandin F2]",scaled lipid accumulation score,[5],≤ -0.021
CSc1ccc2c(c1)C(N1CCN(C)CC1)Cc1ccccc1S2 (centres undefined) [Methiothepin mesylate],scaled lipid accumulation score,[1],0.774
CSc1ccc2c(c1)C(N1CCN(C)CC1)Cc1ccccc1S2 (centres undefined) [Methiothepin maleate],scaled lipid accumulation score,,0.829
CSc1ccc2c(c1)C(N1CCN(C)CC1)Cc1ccccc1S2.O=C(O)/C=C\C(=O)O (centres undefined) [Methiothepin maleate],scaled lipid accumulation score,[1],1.41 (active)
CCCCCC(O)C=CC1C(O)CC(=O)C1CC=CCCCC(=O)O (centres undefined) [8-iso Prostaglandin E2],scaled lipid accumulation score,[5],≤ 0
CO[C@H]1C[C@H](O[C@H]2[C@H](C)O[C@@H](O[C@@H]3/C(C)=C/C[C@@H]4C[C@@H](C[C@]5(C=C[C@H](C)[C@@H](C6CCCCC6)O5)O4)OC(=O)[C@@H]4C=C(C)[C@@H](O)[C@H]5OC/C(=C\C=C\[C@@H]3C)[C@]54O)C[C@@H]2OC)O[C@@H](C)[C@@H]1O,scaled lipid accumulation score,[1],0.081
"CCCCC[C@H](O)CC[C@H]1[C@H](O)CC(=O)[C@@H]1CCCCCCC(=O)O [13,14-Dihydro-PGE1]",scaled lipid accumulation score,[5],≤ -0.021
Cc1cn(-c2cc(NC(=O)c3ccc(C)c(Nc4nccc(-c5cccnc5)n4)c3)cc(C(F)(F)F)c2)cn1,scaled lipid accumulation score,[2],≤ -0.009
same,scaled lipid accumulation score,[3],0.035
same,scaled lipid accumulation score,[4],≤ -0.009
same,scaled lipid accumulation score,[1],≤ -0.008
CNc1nccc(-c2cccnc2Oc2cc(C(=O)Nc3cccc(C(F)(F)F)c3)ccc2C)n1,scaled lipid accumulation score,[1],1.13 (active)
